Data from PubChem BioAssay (NCATS).
Where “and” joins values, the source holds several entries; their conditions need not be identical. Equal values may be shown once. Inconclusive results are not listed. Calls of active or inactive are those of the source. Unless noted, the call rests on the fitted dose curve; in most records, active means well fitted curve in the direction sought with a large enough effect; inconclusive means small, poorly fitted or top-dose-only effect, or another doubt; inactive means no such curve, though single readings can be large; an effect the other way counts as inactive or inconclusive.

Key:
[1] = Cell Viability - BJ (AID 421; calls by dose curve;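 further: potency means the concentration at half of the fitted maximal effect; cells exposed to compound for 40 hours at 37 °C before readout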); settings: BJ fibroblast viability, qHTS
How it was run: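 Cytotoxicity in human BJ foreskin fibroblasts is scored as loss of cellular ATP after a 40-hour exposure, measured by luciferase luminescence. Controls are DMSO and 100 uM tamoxifen.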

[2] = Cell Viability - Jurkat (AID 426;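 active means dose-dependent loss of cell ATP signal giving a full or clear fitted curve, ranked by lower potency value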;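 further: potency means the concentration at half of the fitted maximal effect; cells exposed to compound for 40 hours at 37 °C before ATP read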); settings: qHTS
How it was run: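 qHTS, 1536-well; Jurkat E6-1, 5000 cells/well, complete medium; cpd 40 hr, 37 °C; CellTiter-Glo 20 min RT; luminescence. AC50 by Hill fit.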

[3] = Cell Viability - Hek293 (AID 427;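 active means compounds whose dose-response curve shows a full or clear partial loss of cell viability, called from curve shape rather than a numeric limit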;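 further: potency means the concentration at half of the fitted maximal effect; cells exposed to compound for 40 hours at 37 °C before reading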); settings: qHTS
How it was run: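 qHTS, human embryonic kidney (adenovirus-transformed) cells; 40 hr cpd, 37 °C; CellTiter-Glo ATP luminescence. Norm: DMSO = 0, 100 uM tamoxifen = 100% inhibition. Hill-fit AC50.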

[4] = Cell Viability - SK-N-SH (AID 435; calls by dose curve;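 further: potency means the concentration at half of the fitted maximal effect; compound exposure lasted 40 h at 37 °C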); settings: SK-N-SH neuroblastoma cell viability qHTS
How it was run: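 Cells seeded at 1500 per well and incubated 5 hr at 37 °C. Compound added, then 40 hr at 37 °C. CellTiter-Glo added, 20 min at room temperature, luminescence read.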

[5] = Cellular Toxicity (caspase-3) Jurkat (AID 655); settings: Jurkat caspase-3 activation, luminescence; caspase-3 activation: at 92.2 µM (top of the series), DMSO = 0%, tamoxifen = 100%;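 further: cells exposed to compound for 16 h at 37 °C before reading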
How it was run: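 Caspase 3/7 activation is scored as increased luminescence in Jurkat cells cultured with compound for 16 hours in complete medium. AC50 values come from Hill fits of qHTS concentration-response data normalized to DMSO and 100 uM tamoxifen controls.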

[6] = Cellular Toxicity (caspase-3) SHSY5Y (AID 657); settings: SH-SY5Y caspase-3 activation, DMSO zero, 10 µM staurosporine = 100%; series mostly up to 91.7 µM
How it was run: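 Cells plated and incubated 5 h at 37 °C, dosed over a concentration range, incubated 16 h, then given Caspase-Glo 3/7 reagent for 1 h at room temperature before luminescence reading. Staurosporine (10 uM) defined full stimulation.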

[7] = Cellular Toxicity (caspase-3) BJ (AID 658); settings: BJ fibroblasts, luminescence, normalized: DMSO 0%, staurosporine 100%; series mostly up to 91.7 µM
How it was run: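 Luminescent aminoluciferin-substrate cleavage reports caspase 3/7 activity in normal human BJ fibroblasts after 16 hr compound exposure at 37 °C. Normalized to DMSO (basal) and 10 uM staurosporine (100%); AC50 from Hill fit of concentration-response.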

[8] = Cellular Toxicity (caspase-3) N2a (AID 665); settings: N2a cells, luminescence, normalized: DMSO 0%, 10 µM staurosporine 100%; series mostly up to 92.2 µM;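 further: compound exposure lasted 16 h at 37 °C before readout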
How it was run: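 N2a cells, 1500/well, 5 h settle at 37 °C; cpd 16 h, 37 °C; Caspase-Glo 3/7, 1 h RT; luminescence. Norm: DMSO = 0, 10 uM staurosporine = 100%. AC50, Hill fit.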

[9] = Cellular Toxicity (caspase-3) Renal Proximal Tubule (AID 667); settings: renal proximal tubule cells; series mostly up to 91.7 µM;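 further: cells exposed to compound for 16 hours at 37 °C before detection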
How it was run: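 In qHTS format, rat primary proximal tubule cells seeded at 1000 per well are exposed to compounds for 16 hours at 37 °C. An increase in Caspase-Glo 3/7 luminescence indicates caspase activation.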

[10] = MultiTox-Fluor Cytotoxicity Assay - LYMP1-001 - Dead Cells (AID 946); settings: LYMP1-001 lymphoblastoid cells, dead-cell protease fluorescence; series mostly up to 92.2 µM
How it was run: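 Seed 2500 LYMP1-001 cells/well, incubate 5 hr at 37 C; add compound, 16 hr at 37 C; add MultiTox-Fluor reagent, 60 min RT; read dead-cell fluorescence Ex/Em=485/520. Normalize to DMSO and 15 uM tetraoctylammonium bromide.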

[11] = Cell Viability - LYMP1-002 - Assay at 16 hr (AID 948); settings: LYMP1-002 lymphoblastoid cell viability; series mostly up to 92.2 µM;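 further: 0% = DMSO alone and full effect = 92 µM tetraoctylammonium bromide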
How it was run: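 Acute cytotoxicity is scored as a concentration-dependent fall in intracellular ATP in a human lymphoblastoid line (LYMP1-002) after 16 hr compound exposure at 37 C, measured by luciferase luminescence.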

[12] = MultiTox-Fluor Cytotoxicity Assay - LYMP1-003 - Dead Cells (AID 961); settings: LYMP1-003 lymphoblastoid cells, dead-cell protease fluorescence; series mostly up to 92.2 µM; further: nearly all actives have a fitted effect of over 70% in size
How it was run: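 LYMP1-003 lymphoblastoid, 2500 cells/well, 5 hr settle then 16 hr cpd at 37 C; MultiTox-Fluor reagent 60 min RT; Ex/Em 485/520 dead-cell signal; norm. DMSO = 0%, 15 uM tetraoctylammonium bromide = 100%; Hill AC50.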

[13] = Cell Viability - LYMP1-003 - Assay at 24 hr (AID 963); settings: LYMP1-003 lymphoblastoid cell viability; series mostly up to 92.2 µM;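 further: plate controls were DMSO only for no effect and tetraoctylammonium bromide positive control for full effect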
How it was run: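 Cells seeded at 2500/well, 5 hr at 37 C; compounds added; 24 hr at 37 C; CellTiter-Glo added, 30 min room temperature; luminescence read. Decrease in ATP taken as cytotoxicity, AC50 from Hill modelling.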

[14] = Cell Viability - LYMP2-013 (AID 970); settings: LYMP2-013 lymphoblastoid cells viability; series mostly up to 92.2 µM;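 further: cells exposed to compound for 24 h at 37 °C; 0% = DMSO only and full inhibition = tetraoctylammonium bromide control; nearly all actives have a fitted effect of over 55% in size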
How it was run: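 qHTS; 2500 lymphoblastoid cells/well; 5 hr 37 C settle; cpd 24 hr 37 C; CellTiter-Glo, 30 min RT; luminescence. AC50 = Hill fit.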

[15] = Cell Viability - LYMP2-016 (AID 984); settings: LYMP2-016 lymphoblastoid cell viability, qHTS; series mostly up to 92.2 µM;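 further: cells exposed to compound for 24 hours at 37 °C; on the % scale 0 is the no-effect control and ±100 the full control effect; nearly all actives have a fitted effect of over 55% in size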
How it was run: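 Acute toxicity in a Coriell human lymphoblastoid line is scored as loss of intracellular ATP over 24 h of treatment in complete medium. CellTiter-Glo signal is fitted across concentrations with the Hill equation to give AC50.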

[16] = Cell Viability - LYMP1-002 - Assay at 24 hr (AID 993); settings: LYMP1-002 lymphoblastoid cells viability; series mostly up to 92.2 µM; further: on the % scale 0 is the no-effect control and ±100 the full control effect
How it was run: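 Cells plated 2500/well, 5 hr 37 C; compounds added, 24 hr 37 C; CellTiter-Glo added, 30 min RT; luminescence read. Tetraoctylammonium bromide positive control. Hill-equation AC50.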

[17] = qHTS Assay for Identification of Small Molecule Inducers of Hypoxia Response (AID 2120; active means well fitted curve in the direction sought with a large enough effect in the signal ratio, with a control signal flat, not every such curve was filed as active; the % refers to the signal ratio; further: 0% is about no effect); settings: hypoxia response reporter cells, beta-lactamase ratio readout; series mostly up to 104 µM
How it was run: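 ME-180 HRE-bla cells plated in Opti-MEM/0.5% dialyzed FBS, rested 4-5 h, then dosed with compound titrations by pin tool. After 17 h at 37 degrees C, CCF4 dye loaded 2.5 h at RT; 460/530 nm ratio gave %Activity and AC50.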

[18] = biological target: Peroxisome proliferator-activated receptor alpha (Homo sapiens) (UniProt Q07869); test: qHTS assay for small molecule agonists of the peroxisome proliferator-activated receptor alpha (PPARalpha) signaling pathway (AID 651778); settings: PathHunter PPARalpha complementation, chemiluminescence, 6 h; stronger effect = higher value; further: % of control where 0% means no effect
Peroxisome proliferator-activated receptor alpha (Homo sapiens), sequence (Q07869 whole entry, looked up): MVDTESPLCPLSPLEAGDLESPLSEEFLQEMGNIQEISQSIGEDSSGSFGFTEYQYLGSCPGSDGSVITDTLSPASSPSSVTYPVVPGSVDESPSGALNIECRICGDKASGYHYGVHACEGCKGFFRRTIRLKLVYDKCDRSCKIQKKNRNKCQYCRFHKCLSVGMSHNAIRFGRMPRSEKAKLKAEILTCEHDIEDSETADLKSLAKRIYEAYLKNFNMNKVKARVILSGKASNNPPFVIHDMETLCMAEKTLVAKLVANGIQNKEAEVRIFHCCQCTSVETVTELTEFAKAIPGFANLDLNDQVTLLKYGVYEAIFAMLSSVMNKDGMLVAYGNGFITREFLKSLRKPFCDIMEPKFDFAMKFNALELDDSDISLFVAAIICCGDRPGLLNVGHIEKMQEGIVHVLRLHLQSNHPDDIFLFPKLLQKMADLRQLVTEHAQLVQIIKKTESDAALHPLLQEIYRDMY
How it was run: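 Cells plated at 2,000/well and held overnight at 37 C, 5% CO2, then compound added by pin tool for 6 hr; after PathHunter detection reagent and 60 min at room temperature, chemiluminescence from enzyme complementation was read.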

[19] = qHTS assay for cell viability of HEK293 cells (AID 743288); settings: ATP luminescence (CellTiter-Glo), 18 h, stronger effect = lower value; further: on the % scale 0 is the no-effect control and ±100 the full control effect; nearly all actives have a fitted effect of over 50% in size
How it was run: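 The Tox21 protocol used parental HEK293 cells treated for 18 h at 37 C with compounds delivered by pintool; ATP-coupled luminescence after 30 min at room temperature gave viability.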

[20] = qHTS assay for cell viability of the p53RE-bla HCT-116 cell line (AID 743292); settings: p53RE-bla HCT-116 viability, ATP luminescence, 16 h; series mostly up to 95 µM; further: on the % scale 0 is the no-effect control and ±100 the full control effect; nearly all actives have a fitted effect of over 55% in size
How it was run: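 Luminescent ATP quantitation (CellTiter-Glo) served as the viability read-out; reagent was added after 16 h compound exposure at 37 C and read after 30 min at room temperature. Cells: p53RE-bla HCT-116, 4,000 per well.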

O=[N+]([O-])c1cccc2c([N+](=O)[O-])cccc12
inactive: Potency [1] > 92 µM | Potency [2] > 92 µM | Potency [3] > 92 µM | Potency [4] > 92 µM | caspase-3 activation [5] 0.295% | outcome [6] | outcome [7] | outcome [8] | outcome [9] | outcome [10] | outcome [11] | Potency [12] | outcome [13] | Potency [14] | Potency [15] | Potency [16] | Potency [17] | max response [18] -0.14% | max response [19] -6.41% | Potency [20]

C/C=C/CC#N
inactive: Potency [1] > 92 µM | Potency [2] > 92 µM | Potency [3] > 92 µM | Potency [4] > 92 µM | caspase-3 activation [5] 0.734% | outcome [6] | outcome [7] | outcome [8] | outcome [9] | outcome [10] | outcome [11] | Potency [12] | outcome [13] | Potency [14] | Potency [15] | Potency [16] | Potency [17] | max response [18] -3.98% | max response [19] -10.8% | Potency [20]

O=P(OCCCl)(OCCCl)OCCCl
inactive: Potency [1] > 92 µM | Potency [2] > 92 µM | Potency [3] > 92 µM | Potency [4] > 92 µM | caspase-3 activation [5] -1.25% | outcome [6] | outcome [7] | outcome [8] | outcome [9] | outcome [10] | outcome [11] | Potency [12] | outcome [13] | Potency [14] | Potency [15] | Potency [16] | Potency [17] | max response [18] -2.47% | max response [19] -2.52% | Potency [20]

[N-]=[N+]=[N-]
inactive: Potency [1] > 92 µM | Potency [2] > 92 µM | Potency [3] > 92 µM | Potency [4] > 92 µM | caspase-3 activation [5] 1.16% | outcome [6] | outcome [7] | outcome [8] | outcome [9] | outcome [10] | outcome [11] | Potency [12] | outcome [13] | Potency [14] | Potency [15] | Potency [16] | Potency [17] | max response [18] -3.11% | max response [19] 0.516% | Potency [20]

COc1ccc(C=O)cc1
inactive: Potency [1] > 92 µM | Potency [2] > 92 µM | Potency [3] > 92 µM | Potency [4] > 92 µM | caspase-3 activation [5] -0.692% | outcome [6] | outcome [7] | outcome [8] | outcome [9] | outcome [10] | outcome [11] | Potency [12] | outcome [13] | Potency [14] | Potency [15] | Potency [16] | Potency [17] | max response [18] 2.57% | max response [19] -1.3% | Potency [20]

COC(=O)c1ccccc1N
inactive: Potency [1] > 92 µM | Potency [2] > 92 µM | Potency [3] > 92 µM | Potency [4] > 92 µM | caspase-3 activation [5] 1.63% | outcome [6] | outcome [7] | outcome [8] | outcome [9] | outcome [10] | outcome [11] | Potency [12] | outcome [13] | Potency [14] | Potency [15] | Potency [16] | Potency [17] | max response [18] -6.67% | max response [19] -4.36% | Potency [20]

CC(=O)[O-].CC(=O)[O-].CC(=O)[O-].[Cr+3]
inactive: Potency [1] > 92 µM | Potency [2] > 92 µM | Potency [3] > 92 µM | Potency [4] > 92 µM | caspase-3 activation [5] 0.251% | outcome [6] | outcome [7] | outcome [8] | outcome [9] | outcome [10] | outcome [11] | Potency [12] | outcome [13] | Potency [14] | Potency [15] | Potency [16] | Potency [17] | max response [18] -3.23% | max response [19] -3.81% | Potency [20]

ClP(Cl)(Cl)(Cl)Cl
inactive: Potency [1] > 92 µM | Potency [2] > 92 µM | Potency [3] > 92 µM | Potency [4] > 92 µM | caspase-3 activation [5] 0.993% | outcome [6] | outcome [7] | outcome [8] | outcome [9] | outcome [10] | outcome [11] | Potency [12] | outcome [13] | Potency [14] | Potency [15] | Potency [16] | Potency [17] | max response [18] 0.162% | max response [19] -14.3% | Potency [20]

Cc1cc(-c2cc(C)c(N)c(C)c2)cc(C)c1N
inactive: Potency [1] > 92 µM | Potency [2] > 92 µM | Potency [3] > 92 µM | Potency [4] > 92 µM | caspase-3 activation [5] 1.01% | outcome [6] | outcome [7] | outcome [8] | outcome [9] | outcome [10] | outcome [11] | Potency [12] | outcome [13] | Potency [14] | Potency [15] | Potency [16] | Potency [17] | max response [18] -3.9% | max response [19] 7.5% | Potency [20]

Clc1cccc(Cl)c1Cl
inactive: Potency [1] > 92 µM | Potency [2] > 92 µM | Potency [3] > 92 µM | Potency [4] > 92 µM | caspase-3 activation [5] -0.0806% | outcome [6] | outcome [7] | outcome [8] | outcome [9] | outcome [10] | outcome [11] | Potency [12] | outcome [13] | Potency [14] | Potency [15] | Potency [16] | Potency [17] | max response [18] -3.74% and -0.322% | max response [19] -5.25% and -0.775% | Potency [20]

Nc1cc(Cl)ccc1Cl
inactive: Potency [1] > 92 µM | Potency [2] > 92 µM | Potency [3] > 92 µM | Potency [4] > 92 µM | caspase-3 activation [5] 0.909% | outcome [6] | outcome [7] | outcome [8] | outcome [9] | outcome [10] | outcome [11] | Potency [12] | outcome [13] | Potency [14] | Potency [15] | Potency [16] | Potency [17] | max response [18] -1.24% | max response [19] 7.64% | Potency [20]
